# Source: PubChem
# CCT modulator = changes cytosolic chaperonin activity; purified chaperonin ATPase assay, HTRF ADP detection, 30 min; actives 0.3% (n = 360,000); activity change, % (concentration not given with the values), hits read low; AID 651819; in the data active = activity change below about -30%
#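 ATPase activity: ADP formed was measured by HTRF Transcreener (665/615 nm ratio) after 30 min at 37 deg C with 10 uM ATP. Compounds screened at one 76 uM concentration against 40 or 20 nM TRiC in Tris pH 7.4/KCl/MgCl2/DTT buffer.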
# CtBP-E1A blk = CtBP/E1A binding inhibition; actives 0.49% (n = 340,000); AlphaScreen GST-E1A/His-CtBP binding, 1536-well; stronger effect = lower value; AID 651724; activity change, % (concentration not given with the values)
#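 Steps: dispense buffer (Tris pH 8.0, NaCl 300 mM, TCEP 1 mM, BSA, Tween 20); add 5X protein mix (GST-E1A, His-CtBP, 125 nM each); pin 23 nL compound; 2 h at 37 °C, dark; add 5X beads (50 ug/mL); 1 h; read.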
# Akt phos inh = inhibitors of Akt phosphorylation; actives 0.32% (n = 360,000); activity change, % for hits at 50 µM; Neuro2A IGF-stimulated pAkt S473 HTRF, 20 min; stronger effect = lower value; AID 651550; in the data active = activity change below about -80%; inconclusive = mostly about -51% to -80%
#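 Neuro2A cells (4,500/well, DMEM with 0.5% FBS) were treated with compound at a single 50 µM final concentration, stimulated with 6 nM IGF for 20 min at 37 °C, and lysed. Phospho-Akt Ser473 was read by HTRF as 665/615 ratio ×10^4.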
# Six1-Eya2 blk = Six1/Eya2 interaction inhibition; Q15475+O00167; AlphaScreen GST-Six1/His-Eya2 binding, biochemical; stronger effect = lower value; activity change, % (test concentration not listed); actives 0.56% (n = 360,000); AID 651725
# Target sequence (O00167 whole entry, looked up): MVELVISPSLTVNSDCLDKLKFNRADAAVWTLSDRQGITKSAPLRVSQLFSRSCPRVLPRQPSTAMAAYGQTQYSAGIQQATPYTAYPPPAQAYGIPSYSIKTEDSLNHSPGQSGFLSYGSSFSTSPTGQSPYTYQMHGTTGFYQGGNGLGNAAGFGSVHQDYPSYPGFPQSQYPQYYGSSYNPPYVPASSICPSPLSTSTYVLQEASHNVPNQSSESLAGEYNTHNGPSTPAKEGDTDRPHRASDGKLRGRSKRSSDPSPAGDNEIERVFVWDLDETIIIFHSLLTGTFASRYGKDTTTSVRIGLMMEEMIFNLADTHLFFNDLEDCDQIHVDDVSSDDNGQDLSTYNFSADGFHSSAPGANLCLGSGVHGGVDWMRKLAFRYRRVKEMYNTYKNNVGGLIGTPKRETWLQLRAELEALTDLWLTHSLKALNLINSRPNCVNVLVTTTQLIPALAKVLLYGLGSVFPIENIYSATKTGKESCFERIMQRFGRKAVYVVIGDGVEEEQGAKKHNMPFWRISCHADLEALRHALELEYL
# Target sequence (Q15475 whole entry, looked up): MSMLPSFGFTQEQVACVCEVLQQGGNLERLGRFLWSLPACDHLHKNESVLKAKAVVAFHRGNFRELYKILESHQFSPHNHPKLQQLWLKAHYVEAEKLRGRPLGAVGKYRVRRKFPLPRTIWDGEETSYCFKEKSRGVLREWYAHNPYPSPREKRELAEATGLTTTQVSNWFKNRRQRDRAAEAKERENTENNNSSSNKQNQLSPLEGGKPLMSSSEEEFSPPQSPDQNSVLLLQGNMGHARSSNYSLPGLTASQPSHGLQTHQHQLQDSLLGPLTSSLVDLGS
#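 AlphaScreen luminescence read after one hour at 37 °C in darkness. Pin-transferred compounds met GST-Six1 and His-Eya2 protein (5X stock 250 nM/500 nM) plus glutathione donor and Ni-chelate acceptor beads (5X, 50 ug/mL).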
# A number is an active result; n = inactive; u = inconclusive; x = no result shown. Only some compounds are listed: those with a hit (about 1.3% of all), similar ones and a draw of the others. Cut-off read from the data, not from the text of the source, unless noted: active = activity change below about -65%; inconclusive = mostly about -30% to -63%; inactive = weaker than that.
SMILES,CCT modulator,CtBP-E1A blk,Akt phos inh,Six1-Eya2 blk
Nc1nc2ccccc2cc1C(=O)NCCCCc1ccccc1,n,n,n,n
COc1ccccc1S(=O)(=O)N(C)C[C@@H]1OCc2cnnn2CCCC(=O)N([C@H](C)CO)C[C@@H]1C,n,n,n,n
CSc1ccc(C2=CC(=O)C[C@H](c3ccc(F)cc3)C2)cc1,-39,n,n,n
COc1ccc(-c2nnc3n2N=C(C)CS3)cc1,n,n,-84%,n
COc1cccc(Nc2nc(C(N)CO)cs2)n1 (stereo not given),n,-75.7,x,u
Cc1ccc2c(CN3CCN(Cc4ccccc4)CC3)cc(=O)oc2c1,n,n,n,n
COc1ccc(CNC(=O)CN(C(=O)CCC(=O)Nc2ccccn2)c2ccc(C)cc2)cc1,n,n,n,n
O=C(Nc1nc2ccc(F)cc2s1)c1ccccn1,n,-92.4,n,-76.9
COC(=O)c1ccc2nc(-c3ccc(F)cc3)c(Cc3ccccc3C(F)(F)F)n2c1,n,n,n,n
COc1ccc(/C=C/C(=O)O/N=C(\N)c2ccccn2)cc1OC,n,-73.1,n,n
Fc1c(F)c(C(F)(F)F)c(F)c(F)c1N/N=C\c1cccs1,-36.9,n,n,n
CCOc1ccccc1/C=N/NC(=O)c1cccc(S(=O)(=O)N(CC)CC)c1,n,n,n,n
COc1cc(NC(=O)C2CCCN(S(=O)(=O)c3ccc4c(c3)CCCN4C(C)=O)C2)cc(OC)c1 (stereo not given),n,-65.1,n,u
Oc1c(Cl)cc(Cl)cc1/C=N/Nc1ncc(Br)cn1,n,n,n,n
COc1cc(/C=N/N2C(=O)CSC2=S)cc(Br)c1O,n,n,n,u
Fc1ccc2cc(-c3ccccc3)ncc2c1,n,n,n,n
Cc1ccc(C)c(CC(=O)N2CCCCC2c2cc(C(=O)Nc3ccc(F)c(Cl)c3)no2)c1 (stereo not given),n,n,n,n
C[C@H](NC(=O)c1ccco1)C(=O)OCC(=O)N1CC(=O)Nc2ccccc21,n,n,n,n
C[C@H](c1ccccc1)N1C[C@H](COCc2ccccc2)Oc2cc(N3CCC[C@@H]3CO)ccc2S1(=O)=O,n,n,n,n
Cc1ccn2c(Nc3ccc4c(c3)OCO4)c(-c3ccccn3)nc2c1,n,-80.8,n,-87.9
O=C(CN1CC(=O)Oc2ccccc21)OCC(=O)c1ccc(F)cc1,n,u,n,-75.2
CC1(c2nnc(-c3cccc(Cl)c3)o2)CC(c2ccccc2)=NO1 (stereo not given),n,n,n,n
Cc1ccc2nc(Nc3ccc(C)c(Cl)c3)c3nncn3c2c1,n,x,n,n
Cc1ccc(S(=O)(=O)CCC(=O)Nc2nc(-c3ccncc3)cs2)cc1,n,x,x,n
CC(C)CC(N)c1csc(Nc2ncccn2)n1 (stereo not given),n,-70.9,n,u
SMILES,CCT modulator,CtBP-E1A blk,Akt phos inh,Six1-Eya2 blk
S=c1[nH]nc(COc2ccccc2)n1/N=C/C=C/c1ccco1,n,n,n,n
CCOC(=O)C1=CCN(S(=O)(=O)c2ccc(Cl)cc2)C1c1ccc(C)cc1 (stereo not given),n,n,n,n
NC(=S)N=Nc1c(O)[nH]c2ccccc12,n,u,n,u
Oc1ccc(N=Nc2ccc3c(c2)OCCO3)c2ncccc12,n,x,n,-75.8
O=C(CN1CC(=O)Oc2ccccc21)OCC(=O)c1ccc(Br)cc1,n,-86.7,n,-90.7
COc1ccc(CN2C(=O)c3cccnc3C2=O)cc1S(=O)(=O)NC1CCCCC1,n,x,x,n
Oc1[nH]c2ccccc2c1N=NC(=S)N1CCOCC1,n,-65.8,n,-91.7
O=C(N/N=C/c1cccc([N+](=O)[O-])c1)C1COc2ccccc2O1 (stereo not given),n,x,n,n
C/C(=N/Nc1ccccc1[N+](=O)[O-])c1ccc([N+](=O)[O-])cc1,n,x,n,n
Cc1ccc(NC(=O)C(C)OC(=O)CCN=C2NS(=O)(=O)c3ccccc32)cc1 (stereo not given),n,n,n,n
S=c1[nH]nc(COc2ccccc2)n1/N=C/C=C/c1ccccc1,-87,n,n,n
CC(=O)c1cccc(N(C(=O)CNC(=O)c2ccco2)C(C(=O)NCC2CCCO2)c2ccccc2)c1 (stereo not given),n,n,n,n
COc1cc(OC)cc(C(=O)NNC(=O)CCNC(=O)c2ccc(Br)cc2)c1,n,n,n,n
Cn1cc(CCC(=O)NCCCc2ccccc2)c2ccccc21,n,n,n,n
Cc1cc2oc(=O)cc(CN3CCN(Cc4ccccc4)CC3)c2cc1Cl,n,n,-111%,n
COc1ccc([C@@H]2OC2(C(N)=O)C(N)=O)cc1,n,n,n,n
Oc1ccc(/C=N/NC(=S)NCCN2CCOCC2)c(O)c1,n,x,n,-90
O=C(CSc1nnc(-c2ccncc2)o1)Oc1ccccc1,n,n,-92%,n
OC(c1ccccc1)c1nc(-c2ccc(F)c(Cl)c2)cs1 (stereo not given),n,n,n,n
O=C(Cc1ccc(Cl)cc1)Oc1cccc2cccnc12,n,-83,n,-91
COc1cc(OC)c(C(=O)Nc2ccc(C(=O)c3ccccc3)cc2)cc1OC,n,n,n,n
NNC(=O)c1cc2cc3ccccc3nc2s1,n,x,n,n
CCOc1ccc(CCNC(=O)C2CCCN(S(=O)(=O)N3CC(C)CC(C)C3)C2)cc1OCC (stereo not given),n,n,n,n
N/C(=N\OC(=O)c1ccccc1)c1ccn[nH]1,-30.7,n,n,n
COc1cccc(Nc2nc(C(N)Cc3ccccc3)cs2)n1 (stereo not given),n,n,n,n
SMILES,CCT modulator,CtBP-E1A blk,Akt phos inh,Six1-Eya2 blk
O=C(O)CCNc1cc(N2CCN(C(=O)c3ccco3)CC2)c2noc3c2c1C(=O)c1ccccc1-3,n,-85,n,-74
CC(C)CCn1nnnc1C(C(C)C)N1CCC(C(N)=O)CC1 (stereo not given),n,n,-100.0%,n
Cc1ccc(C(C(=O)NC2CCCC2)N(Cc2cccnc2)C(=O)c2snc(C(N)=O)c2N)o1 (stereo not given),n,n,-118.6%,n
Clc1ccccc1Sc1cnc2ccccc2n1,n,n,-90.6%,n
COc1ccc(NC(=O)CSc2nc(-c3ccc(C)cc3)cc(C(F)(F)F)c2C#N)cc1,n,n,n,n
O=C(NCc1nnc(SCc2ccccc2)n1-c1ccc(F)cc1)C12CC3CC(CC(C3)C1)C2,-68,n,n,n
O=C(C1CCC(CNc2nc(=S)[nH]c3ccccc23)CC1)N1CCN(c2ccc(F)cc2)CC1 (stereo not given),-36,n,n,n
COc1cccc(-c2c(-c3ccccc3OC)ncn2Cc2cccc(-c3ccccc3)c2)c1,x,n,n,n
